Experimental data reported in the supplement of paper PMC12669032.
Values without a mark were called inactive.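 How the source made its calls: active = AUC reduced over 20% with Padj below 0.05 in at least 2 of 3 replicates; inactive = otherwise.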

Experiments:
Roseburia intestinalis = experiment: growth AUC relative to DMSO control (median of replicates) (fraction); higher = more growth (less inhibition), active = hit call of the paper; conditions: 20 µM; 24 h
Procedure, shortened: (§1)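 Area under the growth curve was normalised to the plate median of solvent-only wells, or to row and column medians on the industrial chemical plate. Growth curves came from anaerobic gut bacterial monocultures in mGAM at 37 °C, seeded at OD600 0.05 with 20 µM compound (1% DMSO), and read at OD600 hourly for 24 h with the minimum OD set to 0. The value is the median of three biological replicates grown on separate days.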

Streptococcus salivarius = experiment: as above; conditions: 20 µM; 24 h
Procedure, shortened: as §1

Structure (SMILES)	growth AUC (Roseburia intestinalis)	growth AUC (Streptococcus salivarius)
CCCN(CCOc1c(Cl)cc(Cl)cc1Cl)C(=O)n1ccnc1	0.8	0.984
Nc1c(Cl)cc([N+](=O)[O-])cc1Cl	0.925	0.956
Clc1cccc(C(Cl)(Cl)Cl)n1	1	0.959
CCCC(Cn1cncn1)c1ccc(Cl)cc1Cl (centres undefined)	1.02	0.915
CCNc1nc(Cl)nc(NC(C)(C)C)n1	0.955	0.986
COc1cc(OC)nc(Sc2cccc(Cl)c2C(=O)O)n1	0.984	0.973
O=[N+]([O-])/N=C1\NCCN1Cc1ccc(Cl)nc1	0.955	0.97
Cc1cccc(C)c1N	0.977	1.04
CNC(=O)Oc1ccccc1OC(C)C	1.01	0.98
O=[N+]([O-])C(Br)(CO)CO	0.964	0.967
[Cl][Sn]([c]1ccccc1)([c]1ccccc1)[c]1ccccc1	0.0424 (active)	0.859
O=NN(CCO)CCO	0.971	0.986
O=C(O)CCl	0.962	0.979
O=C(Nc1ccccc1)Nc1ccnc(Cl)c1	0.896	0.844
Oc1cc(Cl)c(Cl)cc1Cl	0.906	0.95
c1cc2ccc3cccc4ccc(c1)c2c34	0.977	0.927
CCNc1nc(Cl)nc(NC(C)C)n1	1.09	0.966
Cc1ccc(NC(=O)N(C)C)cc1Cl	1.02	1.02
OC(c1ccc(Cl)cc1)(c1cncnc1)c1ccccc1Cl (centres undefined)	1	0.939

Structure (SMILES)	growth AUC (Roseburia intestinalis)	growth AUC (Streptococcus salivarius)
CN(C)C1CSSSC1.O=C(O)C(=O)O	1.2	0.994
CO/C=C(/C(=O)OC)c1ccccc1COc1cccc(C(F)(F)F)n1	0.989	0.999
CCOP(=S)(OCC)SCS(=O)(=O)CC	0.947	1.01
N#Cc1sc2c(=O)c3ccccc3c(=O)c=2sc1C#N	1	0.908
CC(C)OC(=O)C(O)(c1ccc(Br)cc1)c1ccc(Br)cc1	1	0.962
CCOP(=S)(OCC)SCSCC	0.962	1.02
CCOP(=O)(NC(C)C)Oc1ccc(S(C)=O)c(C)c1 (centres undefined)	1.05	1.05
Cc1c(N)cccc1N	0.997	1.01
CCS(=O)(=O)CCSP(=O)(OC)OC	1.06	0.957
C=CCNC(=O)c1c([Si](C)(C)C)sc(C)c1C	1.03	1
CCC1COC(Cn2cncn2)(c2ccc(Cl)cc2Cl)O1 (centres undefined)	0.936	0.948
N#Cc1cc(I)c(O)c(I)c1	0.993	0.898
ClC1=C(Cl)C2(Cl)[C@H]3[C@@H]4O[C@@H]4[C@H](Cl)[C@H]3C1(Cl)C2(Cl)Cl (single isomer, unassigned; isomer b)	0.894	0.961
CCS(=O)(=O)c1nc2ccccn2c1S(=O)(=O)NC(=O)Nc1nc(OC)cc(OC)n1	1.01	1.03
Cc1cc(C)nc(Nc2ccccc2)n1	0.999	0.995
Cc1ccccc1C(=O)Nc1cccc(OC(C)C)c1	1.01	0.988
COC(=O)C(C)(Cl)Cl	1.12	0.979
C=C/C=C/CC1=C(C)C(OC(=O)[C@@H]2C(/C=C(\C)C(=O)OC)C2(C)C)CC1=O.C=C/C=C/CC1=C(C)[C@@H](OC(=O)[C@@H]2C(C=C(C)C)C2(C)C)CC1=O (some centres undefined)	1.02	0.947
